# From PubChem BioAssay
# POLK inh = qHTS for Inhibitors of Polymerase Kappa | purified Pol kappa, fluorescent DNA synthesis assay, 10 min | actives 0.53% (n = 400,000) | AID 588579, 2011 | Potency, µM (doses to about 107 µM), usual class: inhibitors
#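 Here, compound and 10 nM enzyme are combined for 15 min at room temperature; adding 50 nM substrate (final) starts DNA synthesis, tracked by fluorescence at 0 and 10 min against buffer-only wells.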
# Pol beta inh-1 = qHTS Assay for Inhibitors of DNA Polymerase Beta; P06746; Pol beta primer extension/strand displacement, fluorescence kinetic; Potency, µM (doses to about 114 µM), actives largely listed as inhibitors; actives 1.3% (n = 340,000); AID 485314, 2010
#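 Kinetic readout of DNA synthesis with strand displacement by Pol beta. Compound and 10 nM enzyme sit 15 min at room temperature; 50 nM substrate starts the reaction, read immediately and at 10 min.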
# WRN helicase inh = qHTS for Inhibitors of WRN Helicase. actives 0.46% (n = 360,000). Potency, µM (top dose mostly 114 µM), hits mostly inhibitors. WRN helicase unwinding, fluorescent forked duplex, kinetic; further: nearly all actives have a fitted effect of over 55% in size
#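 Screening of the MLSMR collection measured strand separation of a quenched forked DNA duplex (100 nM) by 20 nM WRN with 2 mM ATP, all final. Compounds were preincubated with enzyme 15 min at room temperature.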
# FEN1 inhibitor = qHTS Assay for the Inhibitors of Human Flap endonuclease 1 (FEN1); Potency, µM (top dose mostly 114 µM), actives largely listed as inhibitors; actives 0.35% (n = 390,000); P39748; Recombinant FEN1 flap cleavage, fluorescence, 15 min; further: nearly all actives have a fitted effect of over 65% in size
#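 Potency values derive from four-parameter Hill fits of normalized qHTS data. The reaction used 10 nM FEN1 preincubated 15 min at room temperature with compound, then 50 nM DNA substrate, read at 0 and 15 min.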
# Pol eta inh-1 = qHTS for Inhibitors of Polymerase Eta. Potency, µM (series often up to 114 µM), hits mostly inhibitors. DNA polymerase eta (Homo sapiens), Q9Y253. actives 1.2% (n = 390,000). recombinant Pol eta, fluorescent DNA replication assay. AID 588591, 2011
#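 Pol eta (10 nM) was preincubated with compounds for 15 min at room temperature, after which fluorescent replication substrate (50 nM final) was added to start the reaction. Fluorescence was read kinetically at 0 and 10 min.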
# POLI inh = qHTS for Inhibitors of Polymerase Iota; Pol iota fluorescent replication assay, 10 min; Potency, µM (doses to about 115 µM), hits mostly inhibitors; actives 1% (n = 390,000); AID 588590, 2011
#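 Pol iota at 10 nM preincubated 15 min with compounds at room temperature; reaction started with fluorescent substrate, 50 nM final. Fluorescence read kinetically at 0 and 10 min; buffer-only wells as negative control.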
# Pol beta inh-2 = Inhibitors of DNA Polymerase Beta: Hit validation; shares compounds with Pol beta inh-1; Pol beta primer extension/strand displacement, fluorescence kinetic; Potency, µM, most hits filed as inhibitors; actives 87% (n = 250); calls by dose curve
# Klenow counter = Inhibitors of DNA Polymerase Beta: Hit Validation in Klenow Fragment Assay. AID 540300, 2011. 250 tested, under 10 active. shares compounds with Pol beta inh-1. activity change, negative = inhibition, % at 57.1 µM. Klenow exo- polymerase counter-screen, fluorescent DNA substrate
# HIV RT inh = Inhibitors of DNA Polymerase Beta: Hit Validation in HIV-RT Assay; AID 540301, 2011; shares compounds with Pol beta inh-1; HIV-1 RT polymerase activity, counter-screen; activity % (negative = inhibition, positive = activation), % at 57.1 µM; 250 tested, under 10 active
# BAZ2B confirm = qHTS Assay for Inhibitors of BAZ2B: Hit Validation. shares compounds with POLK inh. AlphaScreen BAZ2B / biotin-H3K14Ac peptide displacement. Potency, µM, most hits filed as inhibitors. actives 100% (n = 25). AID 588809, 2011; calls by dose curve
# AlphaScreen ctr = qHTS Assay for Inhibitors of BAZ2B: Hit Validation in AlphaScreen Counterscreen | shares compounds with POLK inh | AlphaScreen biotin-His6 peptide bead counterscreen, signal decrease | Potency, µM (titrated, usually from 57.1 µM), actives largely listed as inhibitors | 25 tested, under 10 active | AID 588859, 2011;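 active means clear concentration-dependent signal drop in the bead assay lacking the target, so a primary-screen artifact; inconclusive means weak, partial or single-dose response; inactive means no response, so a real primary hit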
# TbPGK inh = qHTS for inhibitors of Phosphogylcerate Kinase: Hit Validation Screen; actives 79% (n = 500); shares compounds with POLK inh; Potency, µM (doses to about 57.5 µM), most hits filed as inhibitors; TbPGK coupled GAPDH assay, Kinase-Glo luminescence; AID 686980, 2013; further: nearly all actives have a fitted effect of over 65% in size
# Pol iota confirm = qHTS for Inhibitors of Polymerase Iota: Confirmatory Assay for Cherry-picked Compounds. shares compounds with POLK inh. Pol iota primer extension, TAMRA/BHQ fluorescence. Potency, µM, most hits filed as inhibitors. actives 77% (n = 1,500). AID 720496, 2013
# Pol eta inh-2 = qHTS for Inhibitors of Polymerase Eta: Confirmatory Assay for Cherry-picked Compounds; shares compounds with Pol eta inh-1; Pol eta primer extension, TAMRA/BHQ fluorescence, 10 min; Potency, µM, actives largely listed as inhibitors; actives 64% (n = 2,600); AID 720502, 2013
# Hits are given with their value; i = inactive; ? = inconclusive; nt = no result shown; [ ] = dose if it differs, or a comment. Shown are actives, neighbours in structure and some others; about 2.4% of the full set was active somewhere. Unless noted, the call rests on the fitted dose curve; in most records, active means well fitted curve in the direction sought with a large enough effect; inconclusive means small, poorly fitted or top-dose-only effect, or another doubt; inactive means no such curve, though single readings can be large; an effect the other way counts as inactive or inconclusive.
SMILES,POLK inh,Pol beta inh-1,WRN helicase inh,FEN1 inhibitor,Pol eta inh-1,POLI inh,BAZ2B confirm,AlphaScreen ctr,others
C=C(C)C(=O)Nc1cccc(C2=NOC3(C2)C[C@H](C(N)=O)N(C(=O)/C=C/C)C3)c1 (some centres undefined),?,5.01µM,i,i,8.91µM,?,7.08,i,Pol beta inh-2=7.08;Klenow counter=i;HIV RT inh=i;Pol iota confirm=?;Pol eta inh-2=19
COc1ccc(NC(=O)CN(C)C(=O)c2cc3c(s2)CCC3)cc1,10µM,nt,39.8µM,25.1µM,3.16µM,7.08µM,7.94,i,
COC(=O)C1=C(c2ccc3ccccc3c2)C[C@@H]2CC[C@H]1N2C(=O)NCC1CC1,i,nt,i,i,i,i,nt,nt,
Cc1noc(C)c1C(=O)N1CCC[C@@]2(CCN(CC(C)C)C2)C1,i,nt,nt,nt,nt,nt,nt,nt,
COc1ccc2nc(NC(=O)c3nc(S(=O)(=O)Cc4cccc(C)c4)ncc3Cl)sc2c1,?,32µM,nt,i,79µM,?,nt,nt,Pol iota confirm=75;Pol eta inh-2=?
COC(=O)/C(C)=C\CC12OC(C)(C)C3CC(C=C4C(=O)c5c(OC)c6c(c(CC=C(C)C)c5OC431)OC(C)(CCC=C(C)C)C=C6)C2=O (centres undefined),i,nt,nt,nt,nt,nt,nt,nt,
CN1c2ccccc2C(NCCCCCCC(=O)O)c2ccc(Cl)cc2S1(=O)=O (centres undefined),i,nt,nt,nt,nt,nt,nt,nt,
CCN1C(=O)C(=C2C=C(C)N(Cc3ccco3)C(C)=C2)C(=O)N(CC)C1=S,i,i,i,i,i,i,nt,nt,
CCOc1ccc(C=C2C(=O)NC(=S)NC2=O)cc1OCC,i,nt,?,i,i,?,nt,nt,
CCCCC/C=C\C/C=C\C/C=C\C/C=C\CCCC(N)=O,i[19.4 µM],nt,nt,nt,nt,nt,nt,nt,
CCOc1ccc(NS(=O)(=O)c2ccc(Cl)c(N=Nc3c(O)[nH]c(=S)[nH]c3=O)c2)cc1Br,nt,nt,?,nt,20µM,nt,nt,nt,TbPGK inh=14.6µM
CCC(=O)Nc1cc(C(=O)O)ccc1S(=O)(=O)c1ccc(C)cc1,?,10µM,?,?,5.62µM,?,nt,nt,Pol beta inh-2=28.2;Klenow counter=i;HIV RT inh=i;Pol iota confirm=59.7;Pol eta inh-2=19
